Test results reported in PubChem BioAssay (Tox21).
Inconclusive results are not listed. Activity calls are given as the source filed them. The call rests on the fitted dose curve; in most records, active means well fitted curve in the direction sought with a large enough effect in the repeat runs; inconclusive means weak or mixed curves; inactive means no such curve, though single readings can be large; an effect the other way counts as inactive or inconclusive.

Legend:
[1] = qHTS RealTime-Glo MT Cell Viability Assay in HEK293 cells - 0 hour (AID 1224880); further: top concentration of the series differs between compounds; nearly all actives have a fitted effect of over 45% in size
Outline: (§1)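 qHTS format; HEK293 cells with NanoLuc/prosubstrate reagent, 37 C/5% CO2 for 5 h pre-dosing; compounds 23 nL in DMSO; luminescence at each time point reflects viable cells.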

[2] = A CellTox Green Cytotoxicity Assay to monitor cytotoxicity in HEK293 cells - 32 hour (AID 1224881); further: nearly all actives have a fitted effect of over 40% in size; further: potency means the concentration at half of the fitted maximal effect
Outline: (§2)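 Each value comes from one timepoint of a single continuous run in which HEK293 cells with CellTox Green were exposed to compound for up to 40 h at 37 C, dye fluorescence rising with cell death.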

[3] = A CellTox Green Cytotoxicity Assay to monitor cytotoxicity in HepG2 cells - 0 hour (AID 1224882); further: nearly all actives have a fitted effect of over 35% in size; further: potency means the concentration at half of the fitted maximal effect
Outline: (§3)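 Continuous culture of HepG2 cells with a membrane-impermeant DNA dye; rising fluorescence marks dead cells. Compound exposure lasted up to 40 h at 37 C, with reads every 8 h from 0 h.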

[4] = A CellTox Green Cytotoxicity Assay to monitor cytotoxicity in HepG2 cells - 32 hour (AID 1224883); further: nearly all actives have a fitted effect of over 50% in size; further: potency means the concentration at half of the fitted maximal effect
Outline: as §3

[5] = A CellTox Green Cytotoxicity Assay to monitor cytotoxicity in HEK293 cells - 8 hour (AID 1224884); further: nearly all actives have a fitted effect of over 35% in size; further: potency means the concentration at half of the fitted maximal effect
Outline: as §2

[6] = qHTS RealTime-Glo MT Cell Viability Assay in HepG2 cells - 16 hour (AID 1224885); further: nearly all actives have a fitted effect of over 50% in size
Outline: (§4)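 qHTS, HepG2, 600 cells/well, RealTime-Glo (NanoLuc + prosubstrate) added with cells; 5 h preincubation; DMSO compound addition; 37 C; luminescence at 0/8/16/24/32/40 h.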

[7] = qHTS RealTime-Glo MT Cell Viability Assay in HEK293 cells - 24 hour (AID 1224886); further: nearly all actives have a fitted effect of over 50% in size; further: potency means the concentration at half of the fitted maximal effect; on activity change, negative = cytotoxicity: top concentration of the series differs between compounds
Outline: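 Assay medium contained NanoLuc luciferase plus cell-permeant prosubstrate, added with HEK293 cells at 600 cells/well. After 5 h at 37 C/5% CO2 compounds were added; plates stayed at 37 C for 40 h with serial luminescence reads.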

[8] = qHTS RealTime-Glo MT Cell Viability Assay in HEK293 cells - 8 hour (AID 1224887); further: nearly all actives have a fitted effect of over 50% in size; further: potency means the concentration at half of the fitted maximal effect; on activity change, negative = cytotoxicity: top concentration of the series differs between compounds
Outline: as §1

[9] = A CellTox Green Cytotoxicity Assay to monitor cytotoxicity in HEK293 cells - 16 hour (AID 1224888); further: nearly all actives have a fitted effect of over 35% in size; further: potency means the concentration at half of the fitted maximal effect
Outline: as §2

[10] = qHTS RealTime-Glo MT Cell Viability Assay in HepG2 cells - 0 hour (AID 1224889); further: nearly all actives have a fitted effect of over 50% in size
Outline: as §4
On the % scale 0 is the no-effect control and ±100 the full control effect.

CO
inactive: outcome [1] | Potency [2] | Potency [3] | Potency [4] | Potency [5] | outcome [6] | Potency [7] | Potency [8] | Potency [9] | Potency [10]

C=CCn1c(=O)n([C@@H]2O[C@H](CO)[C@@H](O)[C@H]2O)c2nc(N)[nH]c(=O)c21
inactive: outcome [1] | Potency [2] | Potency [3] | Potency [4] | Potency [5] | outcome [6] | Potency [7] | Potency [8] | Potency [9] | Potency [10]

Nc1ccn(C2CO[C@H](CO)O2)c(=O)n1 (stereo partly specified)
active: Potency [2] 19 µM | Potency [3] 26.8 µM | Potency [4] 5.35 µM | Potency [5] 16.9 µM | Potency [9] 19 µM
inactive: outcome [1] | outcome [6] | Potency [7] | Potency [8] | Potency [10]

O=C(O)C1CCC1
inactive: outcome [1] | Potency [2] | Potency [3] | Potency [4] | Potency [5] | outcome [6] | Potency [7] | Potency [8] | Potency [9] | Potency [10]

NC(CS)C(=O)O (stereo unspecified)
inactive: outcome [1] | Potency [2] | Potency [3] | Potency [4] | Potency [5] | outcome [6] | Potency [7] | Potency [8] | Potency [9] | Potency [10]

COC(=O)CCCCCCCCC(=O)OC
inactive: outcome [1] | Potency [2] | Potency [3] | Potency [4] | Potency [5] | outcome [6] | Potency [7] | Potency [8] | Potency [9] | Potency [10]

CC(C=O)Cc1ccc(C(C)C)cc1 (stereo unspecified)
inactive: outcome [1] | Potency [2] | Potency [3] | Potency [4] | Potency [5] | outcome [6] | Potency [7] | Potency [8] | Potency [9]

CC(C)CCCC(C)NCCC(C)C (stereo unspecified)
inactive: outcome [1] | Potency [2] | Potency [3] | Potency [4] | Potency [5] | outcome [6] | Potency [7] | Potency [8] | Potency [9]

CC(=O)CCc1ccc(O)cc1
inactive: outcome [1] | Potency [2] | Potency [3] | Potency [4] | Potency [5] | outcome [6] | Potency [7] | Potency [8] | Potency [9]

CSc1ccc(C=O)cc1
inactive: outcome [1] | Potency [2] | Potency [3] | Potency [4] | Potency [5] | outcome [6] | Potency [7] | Potency [8] | Potency [9]

C=CCOc1nc(OCC=C)nc(OCC=C)n1
inactive: outcome [1] | Potency [2] | Potency [3] | Potency [4] | Potency [5] | outcome [6] | Potency [7] | Potency [8] | Potency [9] | Potency [10]

CSc1nc(NC2CC2)nc(NC(C)(C)C)n1
active: Potency [7] 21.9 µM | Potency [8] 19.5 µM
inactive: outcome [1] | Potency [2] | Potency [3] | Potency [4] | Potency [5] | outcome [6] | Potency [9] | Potency [10]

O=Cc1ccccc1[N+](=O)[O-]
inactive: outcome [1] | Potency [2] | Potency [3] | Potency [4] | Potency [5] | outcome [6] | Potency [7] | Potency [8] | Potency [9] | Potency [10]

COc1cc(CCC(C)=O)ccc1O
inactive: outcome [1] | Potency [2] | Potency [3] | Potency [4] | Potency [5] | outcome [6] | Potency [7] | Potency [8] | Potency [9] | Potency [10]

Oc1ccc2c(c1)OC[C@@H](N1CCC(O)(c3ccc(F)cc3)CC1)[C@H]2O
inactive: outcome [1] | Potency [2] | Potency [3] | Potency [4] | Potency [5] | outcome [6] | Potency [7] | Potency [8] | Potency [9]

FC(F)(F)C(F)(F)C(F)(F)C(F)(F)C(F)(F)C(F)(F)C(F)(F)C(F)(F)C(F)(F)C(F)(F)F
inactive: activity change, negative = cytotoxicity [1] -21.9% [at 6.97 µM] | cytotoxicity increase [2] -14.9% [at 6.97 µM] | cytotoxicity [3] 4.39% [at 6.97 µM] | cytotoxicity increase [4] 1.61% [at 6.97 µM] | cytotoxicity increase [5] 4.13% [at 6.97 µM] | activity change, negative = cytotoxic [6] 3.86% [at 6.97 µM] | activity change, negative = cytotoxicity [7] -12.9% [at 6.97 µM] | activity change, negative = cytotoxicity [8] -20.1% [at 6.97 µM] | activity change [9] -9% [at 6.97 µM, hits give high values] | activity change, negative = cytotoxicity [10] 12.4% [at 6.97 µM]

CC(CCO)CCCC(C)(C)O (stereo unspecified)
inactive: outcome [1] | Potency [2] | Potency [3] | Potency [4] | Potency [5] | outcome [6] | Potency [7] | Potency [8] | Potency [9] | Potency [10]

C=CC(=O)N1CCOCC1
inactive: outcome [1] | Potency [2] | Potency [3] | Potency [4] | Potency [5] | outcome [6] | Potency [7] | Potency [8] | Potency [9] | Potency [10]

CC(C)CCCC(C)CCCC(C)CCCCC(C)CCCC(C)CCCC(C)C (stereo unspecified)
inactive: outcome [1] | Potency [2] | Potency [3] | Potency [4] | Potency [5] | outcome [6] | Potency [7] | Potency [9] | Potency [10]

C=CCSCC1Nc2cc(Cl)c(S(N)(=O)=O)cc2S(=O)(=O)N1 (stereo unspecified)
inactive: outcome [1] | Potency [2] | Potency [3] | Potency [4] | Potency [5] | outcome [6] | Potency [7] | Potency [9] | Potency [10]

O=c1[nH]c(=O)n([C@H]2O[C@H](CO)[C@@H](O)[C@@H]2O)cc1/C=C\Br
inactive: outcome [1] | Potency [2] | Potency [3] | Potency [4] | Potency [5] | outcome [6] | Potency [7] | Potency [9] | Potency [10]

O=C(O)CCNC(=O)c1ccc(N=Nc2ccc(O)c(C(=O)O)c2)cc1
inactive: outcome [1] | Potency [2] | Potency [3] | Potency [4] | Potency [5] | outcome [6] | Potency [7] | Potency [8] | Potency [9] | Potency [10]

CCn1cc(C(=O)O)c(=O)c2cc(F)c(N3CCN(C)CC3)cc21
inactive: activity change, negative = cytotoxicity [1] 5.85% [at 15.8 µM] | cytotoxicity increase [2] -8.3% [at 15.8 µM] | cytotoxicity [3] -1.13% [at 15.8 µM] | cytotoxicity increase [4] -17.6% [at 15.8 µM] | cytotoxicity increase [5] -3.43% [at 15.8 µM] | activity change, negative = cytotoxic [6] 0.92% [at 15.8 µM] | activity change, negative = cytotoxicity [7] 2.21% [at 15.8 µM] | activity change [9] -0.608% [at 15.8 µM, hits give high values] | activity change, negative = cytotoxicity [10] 5.05% [at 15.8 µM]
